Test results reported in ChEMBL document CHEMBL3988442, “University of Dundee, Small-Polar-MMV Screening Library” (2021).
For some of these results: Results with a measured potency or affinity are listed apart.

Key:
Parameters in all cases: scale not given: direction of the effect not stated beside the values
[1] = biological target: Protein translocase subunit SecA (Escherichia coli (strain K12)) (UniProt P10408); experiment: Assay to Identify E. coli SecA ATPase Inhibitors; type: functional; details: 30 µM
[2] = biological target: T1, Ubiquitin-activating enzyme e1, putative (Leishmania donovani (strain BPK282A1)) (UniProt E9BSI1); experiment: Leishmania donovani Ubiquitin Activating Enzyme (LdE1); type: functional; details: 30 µM
T1 sequence (whole entry): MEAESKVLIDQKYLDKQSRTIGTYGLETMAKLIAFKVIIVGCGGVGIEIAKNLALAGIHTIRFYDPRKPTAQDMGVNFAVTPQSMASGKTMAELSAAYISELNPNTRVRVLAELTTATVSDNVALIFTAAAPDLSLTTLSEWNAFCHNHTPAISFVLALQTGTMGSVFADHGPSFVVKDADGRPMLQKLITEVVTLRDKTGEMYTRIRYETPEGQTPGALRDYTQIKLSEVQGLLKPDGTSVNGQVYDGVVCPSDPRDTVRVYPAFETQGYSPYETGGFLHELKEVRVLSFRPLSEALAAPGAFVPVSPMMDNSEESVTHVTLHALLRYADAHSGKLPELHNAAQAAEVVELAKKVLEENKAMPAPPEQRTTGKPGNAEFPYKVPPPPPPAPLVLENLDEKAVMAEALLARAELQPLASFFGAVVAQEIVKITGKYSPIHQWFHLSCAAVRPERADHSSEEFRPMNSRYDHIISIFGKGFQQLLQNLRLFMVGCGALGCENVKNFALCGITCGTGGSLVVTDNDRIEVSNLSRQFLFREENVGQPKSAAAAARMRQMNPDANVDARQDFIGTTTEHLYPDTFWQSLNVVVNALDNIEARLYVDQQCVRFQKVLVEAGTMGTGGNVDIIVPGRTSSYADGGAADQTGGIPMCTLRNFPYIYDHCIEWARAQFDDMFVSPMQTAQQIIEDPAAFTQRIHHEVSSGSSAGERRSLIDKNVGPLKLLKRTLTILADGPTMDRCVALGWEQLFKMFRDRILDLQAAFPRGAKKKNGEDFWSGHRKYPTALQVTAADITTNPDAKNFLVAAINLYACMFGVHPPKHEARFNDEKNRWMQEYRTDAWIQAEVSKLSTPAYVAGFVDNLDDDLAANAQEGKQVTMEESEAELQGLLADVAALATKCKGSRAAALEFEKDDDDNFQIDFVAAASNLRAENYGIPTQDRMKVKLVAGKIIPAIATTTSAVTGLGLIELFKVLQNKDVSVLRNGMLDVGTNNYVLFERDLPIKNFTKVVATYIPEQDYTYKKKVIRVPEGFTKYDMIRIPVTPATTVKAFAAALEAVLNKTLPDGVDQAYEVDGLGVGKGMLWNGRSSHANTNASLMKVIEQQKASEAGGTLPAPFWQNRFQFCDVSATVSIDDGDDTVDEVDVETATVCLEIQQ

[3] = biological target: AMP-activated protein kinase, AMPK (Homo sapiens) (UniProt P54646+O43741+P54619+Q9UGJ0+Q9Y478+Q13131+Q9UGI9); experiment: AMP-dependent Kinase enzyme assay. An in vitro enzyme assay that detects ADP turnover that is directly proportional to AMPK activity. This uses naive AMPK that is activated during the assay with MK-8722; type: functional; details: 30 µM
[4] = biological target: Sialic acid-binding Ig-like lectin 9 (Homo sapiens) (UniProt Q9Y336); experiment: Hs-Siglec9 ALPHAscreen SOP 20170721; details: 10 µM
[5] = system: Trypanosoma cruzi; experiment: Trypanosoma cruzi phosphomannomutase and mannose-1-phosphate guanylyltransferase assay; type: functional; details: 10 µM
[6] = biological target: T2, Arginase-2, mitochondrial (Homo sapiens) (UniProt P78540); experiment: in vitro enzyme assay to detect the production of urea directly proportional to the activity of Arginase II; type: functional; details: 33.3 µM; further: in the data most compounds retested in dose-response had high values
T2 sequence (whole entry): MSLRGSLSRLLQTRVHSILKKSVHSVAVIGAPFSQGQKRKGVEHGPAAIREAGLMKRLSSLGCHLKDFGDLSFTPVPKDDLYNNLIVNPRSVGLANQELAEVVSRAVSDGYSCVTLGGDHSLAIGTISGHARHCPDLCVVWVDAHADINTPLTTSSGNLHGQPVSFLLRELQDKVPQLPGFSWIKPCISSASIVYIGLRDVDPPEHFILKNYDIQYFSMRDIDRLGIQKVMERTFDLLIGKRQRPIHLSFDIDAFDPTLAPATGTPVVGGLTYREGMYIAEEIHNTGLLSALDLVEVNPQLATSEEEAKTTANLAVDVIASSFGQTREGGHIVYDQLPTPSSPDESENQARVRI

[7] = biological target: T3, Proteasome subunit beta (Trypanosoma cruzi) (UniProt O96673); experiment: Trypanosoma cruzi proteasome chymotrypsin-like activity (TcProtChymo) assay.; further: in the data most compounds retested in dose-response had high values; type: functional; details: 9.37 µM
T3 sequence (whole entry): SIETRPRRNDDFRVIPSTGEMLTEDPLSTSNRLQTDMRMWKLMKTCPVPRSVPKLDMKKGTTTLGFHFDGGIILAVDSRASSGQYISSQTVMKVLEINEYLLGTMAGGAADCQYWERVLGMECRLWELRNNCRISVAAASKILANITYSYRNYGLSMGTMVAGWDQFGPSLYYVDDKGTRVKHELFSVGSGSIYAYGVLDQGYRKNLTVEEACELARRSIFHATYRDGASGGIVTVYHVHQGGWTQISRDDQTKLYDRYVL

[8] = organism: Homo sapiens; experiment: To identify inhibition of the IFN signalling (Jak-Stat) pathway via expression of an eGFP reporter gene under the control of an IFN-stimulated response element (ISRE) containing MxA promoter.; type: functional; details: 30 µM
[9] = biological target: T4, Tyrosyl-tRNA synthetase, putative (Trypanosoma cruzi (strain CL Brener)) (UniProt Q4DSP6); experiment: Trypanosoma cruzi tyrosyl tRNA synthetase (TcYRS) _High Tyrosine SOP; type: functional; details: 30 µM; further: in the data most compounds retested in dose-response had high values
T4 sequence (whole entry): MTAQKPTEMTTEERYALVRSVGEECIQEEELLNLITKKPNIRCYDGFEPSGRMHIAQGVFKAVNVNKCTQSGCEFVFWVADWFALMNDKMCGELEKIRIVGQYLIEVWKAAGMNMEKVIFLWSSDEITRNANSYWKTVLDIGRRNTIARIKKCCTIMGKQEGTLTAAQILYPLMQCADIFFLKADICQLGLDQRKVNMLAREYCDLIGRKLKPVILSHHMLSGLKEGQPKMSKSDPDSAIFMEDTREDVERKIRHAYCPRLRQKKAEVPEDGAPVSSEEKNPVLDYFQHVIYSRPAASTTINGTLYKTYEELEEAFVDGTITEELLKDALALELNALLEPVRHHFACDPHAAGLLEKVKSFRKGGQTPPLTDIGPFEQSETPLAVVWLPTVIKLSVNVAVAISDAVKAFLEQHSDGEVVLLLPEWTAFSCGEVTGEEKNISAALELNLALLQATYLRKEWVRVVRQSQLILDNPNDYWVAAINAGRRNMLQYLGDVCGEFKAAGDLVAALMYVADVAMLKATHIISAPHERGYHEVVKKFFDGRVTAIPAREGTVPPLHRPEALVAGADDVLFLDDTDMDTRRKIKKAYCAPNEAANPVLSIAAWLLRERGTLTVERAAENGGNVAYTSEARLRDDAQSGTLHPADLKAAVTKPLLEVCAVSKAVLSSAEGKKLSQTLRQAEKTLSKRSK

[10] = biological target: T4, Tyrosyl-tRNA synthetase, putative (Trypanosoma cruzi (strain CL Brener)); experiment: Trypanosoma cruzi tyrosyl tRNA synthetase (TcYRS) SOP; type: functional; details: 30 µM
[11] = biological target: Chromo domain-containing protein 1 (Saccharomyces cerevisiae (strain ATCC 204508 / S288c) (Baker's yeast)) (UniProt P32657); experiment: ScCHD-1 Enzyme Inhibition Assay; type: functional; details: 30 µM; further: in the data most compounds retested in dose-response had high values
Sequence of Chromo domain-containing protein 1 (Saccharomyces cerevisiae (strain ATCC 204508 / S288c) (Baker's yeast)) (P32657 whole entry, the tested form may be a part): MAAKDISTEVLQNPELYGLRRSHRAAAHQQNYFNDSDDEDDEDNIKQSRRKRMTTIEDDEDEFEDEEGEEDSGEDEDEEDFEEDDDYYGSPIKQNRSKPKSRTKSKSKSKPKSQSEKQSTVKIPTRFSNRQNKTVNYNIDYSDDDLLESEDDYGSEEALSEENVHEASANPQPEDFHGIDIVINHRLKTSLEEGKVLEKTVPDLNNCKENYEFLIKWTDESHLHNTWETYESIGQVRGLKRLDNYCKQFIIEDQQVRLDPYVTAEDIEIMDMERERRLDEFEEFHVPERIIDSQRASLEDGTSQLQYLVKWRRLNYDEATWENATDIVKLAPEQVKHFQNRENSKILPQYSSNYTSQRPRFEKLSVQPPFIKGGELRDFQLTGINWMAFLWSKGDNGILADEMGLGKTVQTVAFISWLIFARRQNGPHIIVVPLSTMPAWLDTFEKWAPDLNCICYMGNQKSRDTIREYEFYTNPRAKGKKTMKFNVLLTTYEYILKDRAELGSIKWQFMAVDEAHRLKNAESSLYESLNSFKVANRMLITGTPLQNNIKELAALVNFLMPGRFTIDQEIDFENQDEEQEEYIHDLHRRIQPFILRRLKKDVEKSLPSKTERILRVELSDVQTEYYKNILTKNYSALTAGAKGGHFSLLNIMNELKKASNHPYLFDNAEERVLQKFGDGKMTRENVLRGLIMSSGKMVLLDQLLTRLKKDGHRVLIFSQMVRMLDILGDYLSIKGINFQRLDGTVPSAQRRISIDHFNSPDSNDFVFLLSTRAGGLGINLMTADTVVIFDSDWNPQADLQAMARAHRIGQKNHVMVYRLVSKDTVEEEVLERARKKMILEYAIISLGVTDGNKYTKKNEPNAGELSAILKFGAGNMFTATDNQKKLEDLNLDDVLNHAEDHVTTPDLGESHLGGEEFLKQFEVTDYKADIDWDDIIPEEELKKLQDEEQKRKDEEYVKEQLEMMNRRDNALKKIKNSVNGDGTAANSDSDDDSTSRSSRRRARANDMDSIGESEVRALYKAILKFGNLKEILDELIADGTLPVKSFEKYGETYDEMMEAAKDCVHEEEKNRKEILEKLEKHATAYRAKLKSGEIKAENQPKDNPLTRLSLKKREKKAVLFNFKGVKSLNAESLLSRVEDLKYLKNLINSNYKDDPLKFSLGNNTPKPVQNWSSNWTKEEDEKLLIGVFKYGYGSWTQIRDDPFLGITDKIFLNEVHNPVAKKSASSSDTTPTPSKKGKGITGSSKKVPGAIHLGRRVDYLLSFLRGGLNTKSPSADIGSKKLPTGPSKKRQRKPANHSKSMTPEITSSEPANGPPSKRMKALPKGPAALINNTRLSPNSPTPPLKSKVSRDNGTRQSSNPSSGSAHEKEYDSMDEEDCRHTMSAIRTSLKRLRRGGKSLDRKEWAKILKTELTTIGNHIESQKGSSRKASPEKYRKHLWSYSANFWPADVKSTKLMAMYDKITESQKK

Sequence of Sialic acid-binding Ig-like lectin 9 (Homo sapiens) (Q9Y336 whole entry): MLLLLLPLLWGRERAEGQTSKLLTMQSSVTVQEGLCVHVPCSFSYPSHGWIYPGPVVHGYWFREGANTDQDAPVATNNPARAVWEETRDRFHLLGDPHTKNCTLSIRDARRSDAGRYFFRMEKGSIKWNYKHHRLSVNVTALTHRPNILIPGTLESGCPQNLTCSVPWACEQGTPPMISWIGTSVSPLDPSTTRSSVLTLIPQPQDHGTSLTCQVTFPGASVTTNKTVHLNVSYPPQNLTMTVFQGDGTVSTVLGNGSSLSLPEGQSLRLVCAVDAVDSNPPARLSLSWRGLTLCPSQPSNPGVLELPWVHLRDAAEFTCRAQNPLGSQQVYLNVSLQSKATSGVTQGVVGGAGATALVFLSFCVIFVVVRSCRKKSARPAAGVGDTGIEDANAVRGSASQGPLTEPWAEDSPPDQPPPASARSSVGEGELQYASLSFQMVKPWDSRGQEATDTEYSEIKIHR
Sequence of Protein translocase subunit SecA (Escherichia coli (strain K12)) (P10408 whole entry): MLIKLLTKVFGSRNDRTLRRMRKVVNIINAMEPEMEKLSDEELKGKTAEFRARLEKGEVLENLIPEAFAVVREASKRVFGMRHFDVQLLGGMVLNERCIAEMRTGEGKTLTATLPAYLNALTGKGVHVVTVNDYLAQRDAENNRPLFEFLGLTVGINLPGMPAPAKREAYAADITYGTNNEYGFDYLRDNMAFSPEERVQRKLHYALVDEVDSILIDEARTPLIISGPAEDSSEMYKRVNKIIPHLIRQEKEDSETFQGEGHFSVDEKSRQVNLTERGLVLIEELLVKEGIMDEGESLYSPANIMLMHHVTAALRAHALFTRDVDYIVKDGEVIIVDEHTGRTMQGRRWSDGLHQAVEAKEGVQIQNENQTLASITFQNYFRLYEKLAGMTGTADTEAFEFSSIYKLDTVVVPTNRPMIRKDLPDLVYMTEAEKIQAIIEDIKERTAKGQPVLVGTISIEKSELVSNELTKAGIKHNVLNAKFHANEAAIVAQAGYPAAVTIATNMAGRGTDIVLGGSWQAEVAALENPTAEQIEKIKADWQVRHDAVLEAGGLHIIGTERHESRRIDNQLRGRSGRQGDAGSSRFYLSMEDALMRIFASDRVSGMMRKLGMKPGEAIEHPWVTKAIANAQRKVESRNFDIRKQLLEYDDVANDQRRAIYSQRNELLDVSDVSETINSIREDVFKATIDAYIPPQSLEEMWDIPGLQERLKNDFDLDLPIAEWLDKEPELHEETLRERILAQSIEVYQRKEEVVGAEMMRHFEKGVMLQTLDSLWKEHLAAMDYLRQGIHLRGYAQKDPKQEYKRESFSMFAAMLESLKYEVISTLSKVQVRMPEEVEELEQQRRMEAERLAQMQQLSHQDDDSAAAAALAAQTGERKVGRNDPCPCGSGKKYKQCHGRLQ

Structure (SMILES)	Percent Effect [1] [%]	Percent Effect [2] [%]	Percent Effect [3] [%]	Percent Effect [4] [%]	Percent Effect [5] [%]	Percent Effect [6] [%]	Percent Effect [7] [%]	Percent Effect [8] [%]	Percent Effect [9] [%]	Percent Effect [10] [%]	Percent Effect [11] [%]
c1ccc(-c2nccc(CNCC3CCCN3c3cccnn3)n2)cc1 (stereo not given)	-3.71	-18.4	3.25	-4.68	-0.94	0.383	-0.501	20.1	6.37	-2.44	11.3
COc1ncccc1NC(=O)C1CCS(=O)(=O)C1 (stereo not given)	-5.85	20.8	-1.47	-3.58	-5.99	-1.07	3.21	19.2	3.88	12.2	-9.93
O=C(c1ccoc1)N1CC[C@H]2OCC[C@@]2(COc2ncccc2F)C1	-6.18	18.9	-5.57	25.4	3.23	2.73	6.78	-2.11	4.3	21	-7.11
Cc1cnn(CC2CCCN2C(=O)CCCc2nc(C)no2)c1 (stereo not given)	-1.89	13.2	1.65	-10.6	-3.21	-3.55	4.89	27.9	1.06	10.4	-6.12
Cc1nc(CO[C@@H]2CN(Cc3cnn(C)c3)[C@@H]3COC[C@@H]32)cs1	-0.847	13.7	1.23	4.76	-2.58	1.6	7.96	2.98	3.12	11.1	3.26
COc1cc(N2C[C@@H]3COC[C@]3(COc3cccnc3)C2)ncn1	-4.12	16.2	3.02	-8.65	5.38	-2.87	18.4	21.1	2.16	12.8	-1.83
CCn1cc(NC(=O)NCC(O)COc2cccc(F)c2)cn1 (stereo not given)	2.07	13.2	-3.12	0.363	-7.14	1.92	6.68	13.5	2.45	17.1	-8.89
CC(C)C(=O)N1CCN(C(=O)c2cc(C(C)C)on2)[C@H]2CS(=O)(=O)C[C@H]21	-2.71	18.1	-7.12	11.2	3.4	7.06	17.5	13.2	0	7.69	-5.25
COc1ccc(C(O)CNC(=O)Nc2cc(C)nn2C)cc1 (stereo not given)	-8.64	5.26	3.77	-0.779	-9.59	-1.53	15.4	20.4	-3.43	-2.44	-6.99
Cc1ccc(NC(=O)NC(C)c2nc[nH]n2)s1 (stereo not given)	-7.16	5.41	1.69	19.6	-0.293	2.23	9.7	-8.4	6.45	13.6	-2.14
CN(C)C(=O)C1CN(Cc2c[nH]cn2)CCN(C2CCOCC2)C1 (stereo not given)	-7.04	12.2	8.74	1.93	0.198	8.12	6.24	15.9	6.45	16.9	-11.5
CC(C)CC(=O)N1CC[C@@H]2[C@H](CC1)N(S(C)(=O)=O)CCS2(=O)=O	-4.61	18.9	-5.46	-1.46	5.66	25.8	14.1	6.42	5.94	13.4	-6.08
Cc1cnc2n(c1=O)CC(C(=O)Nc1cccc3cccnc13)CS2 (stereo not given)	-3.5	-2.74	-76.9	-1.76	5.88	0.455	8.87	5.24	1.07	0	-2.86
CN(Cc1cccc(F)c1)C1CCN(CCc2ccccn2)CC1	-3.25	21.6	-5.03	-1.38	-0.65	-1.29	9.34	20.8	3.96	13.4	-4.09
CN(C)C(=O)CO[C@@H]1CC[C@H]2[C@H]1OCCN2C(=O)C1CCOCC1	-1.1	2.7	-6.25	-1.21	-3.52	2.08	13.8	21	9.9	8.54	2.17
O=C1COC2(CCN(Cc3cccs3)CC2)CN1c1ccccc1	-2.08	5.48	0.847	2.36	-1.39	-2.4	7.62	-0.737	3.12	3.7	-0.651
COCCn1ccc(NC(=O)Nc2cccnc2)n1	-2.55	0	3.19	3.76	2.82	-7.1	15.6	21.2	3.19	7.79	-6.3
O=C(c1ccncc1F)N1CCN(CC2CC2)c2ncccc2C1	-8.25	-1.33	4.65	-2.72	-9.63	-14.6	10.2	-11	-6.35	-10.3	-9.4
OC[C@H]1CC[C@]2(CC1)CN(Cc1ccccn1)Cc1ccccc1O2	-1.22	1.35	15.4	4.6	-3.56	1.16	1.25	5.31	5.38	3.9	-8.96
CCN1CCN(C2CCN(Cc3nnc(C(C)(C)C)o3)CC2)C1=O	-4.08	13	7.53	-0.00786	0.686	1.05	10.3	4.76	7.62	14.1	-21.7
